Of roughly 21,000 targets only a part is listed; those with the largest changes were picked by preference.
Compound: Cc1cc(ccc1-c1ccccc1)C(=O)N1CCCN(CC1)C(=O)CCl [compound 10]
Assay: probe-labelled cysteine peptide fold change vs DMSO (competition) (log2 fold change); higher = less target engagement (more negative = stronger competition)
Conditions: THP-1, incubation time: 4 h
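Note: competitive profiling in live THP-1 cells: cysteine peptides tagged with an iodoacetamide desthiobiotin (IA-DTB) probe, intensity after compound treatment relative to DMSO-treated cells.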

UniProt Q9BTV6, sequence (Q9BTV6 whole entry, looked up): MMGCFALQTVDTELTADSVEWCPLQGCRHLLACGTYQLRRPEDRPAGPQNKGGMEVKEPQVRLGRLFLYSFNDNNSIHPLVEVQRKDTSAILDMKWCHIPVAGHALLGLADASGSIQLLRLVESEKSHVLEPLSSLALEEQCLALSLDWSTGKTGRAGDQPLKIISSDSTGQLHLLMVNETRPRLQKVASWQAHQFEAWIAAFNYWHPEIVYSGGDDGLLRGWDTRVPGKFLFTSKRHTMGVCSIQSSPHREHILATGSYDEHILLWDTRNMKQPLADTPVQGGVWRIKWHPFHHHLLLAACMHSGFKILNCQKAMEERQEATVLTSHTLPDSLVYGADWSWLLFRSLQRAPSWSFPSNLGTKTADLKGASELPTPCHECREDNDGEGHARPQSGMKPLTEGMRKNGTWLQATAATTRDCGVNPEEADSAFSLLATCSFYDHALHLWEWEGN
UniProt Q14232, sequence (Q14232 whole entry, looked up): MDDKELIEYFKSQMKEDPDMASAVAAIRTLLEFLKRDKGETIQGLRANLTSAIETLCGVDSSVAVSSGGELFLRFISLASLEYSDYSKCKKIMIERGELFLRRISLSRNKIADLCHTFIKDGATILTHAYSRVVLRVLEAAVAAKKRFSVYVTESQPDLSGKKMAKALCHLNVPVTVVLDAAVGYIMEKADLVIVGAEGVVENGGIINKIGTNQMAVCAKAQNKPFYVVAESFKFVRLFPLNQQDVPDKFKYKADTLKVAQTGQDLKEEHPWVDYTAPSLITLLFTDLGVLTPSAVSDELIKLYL
UniProt P28715, sequence (P28715 whole entry): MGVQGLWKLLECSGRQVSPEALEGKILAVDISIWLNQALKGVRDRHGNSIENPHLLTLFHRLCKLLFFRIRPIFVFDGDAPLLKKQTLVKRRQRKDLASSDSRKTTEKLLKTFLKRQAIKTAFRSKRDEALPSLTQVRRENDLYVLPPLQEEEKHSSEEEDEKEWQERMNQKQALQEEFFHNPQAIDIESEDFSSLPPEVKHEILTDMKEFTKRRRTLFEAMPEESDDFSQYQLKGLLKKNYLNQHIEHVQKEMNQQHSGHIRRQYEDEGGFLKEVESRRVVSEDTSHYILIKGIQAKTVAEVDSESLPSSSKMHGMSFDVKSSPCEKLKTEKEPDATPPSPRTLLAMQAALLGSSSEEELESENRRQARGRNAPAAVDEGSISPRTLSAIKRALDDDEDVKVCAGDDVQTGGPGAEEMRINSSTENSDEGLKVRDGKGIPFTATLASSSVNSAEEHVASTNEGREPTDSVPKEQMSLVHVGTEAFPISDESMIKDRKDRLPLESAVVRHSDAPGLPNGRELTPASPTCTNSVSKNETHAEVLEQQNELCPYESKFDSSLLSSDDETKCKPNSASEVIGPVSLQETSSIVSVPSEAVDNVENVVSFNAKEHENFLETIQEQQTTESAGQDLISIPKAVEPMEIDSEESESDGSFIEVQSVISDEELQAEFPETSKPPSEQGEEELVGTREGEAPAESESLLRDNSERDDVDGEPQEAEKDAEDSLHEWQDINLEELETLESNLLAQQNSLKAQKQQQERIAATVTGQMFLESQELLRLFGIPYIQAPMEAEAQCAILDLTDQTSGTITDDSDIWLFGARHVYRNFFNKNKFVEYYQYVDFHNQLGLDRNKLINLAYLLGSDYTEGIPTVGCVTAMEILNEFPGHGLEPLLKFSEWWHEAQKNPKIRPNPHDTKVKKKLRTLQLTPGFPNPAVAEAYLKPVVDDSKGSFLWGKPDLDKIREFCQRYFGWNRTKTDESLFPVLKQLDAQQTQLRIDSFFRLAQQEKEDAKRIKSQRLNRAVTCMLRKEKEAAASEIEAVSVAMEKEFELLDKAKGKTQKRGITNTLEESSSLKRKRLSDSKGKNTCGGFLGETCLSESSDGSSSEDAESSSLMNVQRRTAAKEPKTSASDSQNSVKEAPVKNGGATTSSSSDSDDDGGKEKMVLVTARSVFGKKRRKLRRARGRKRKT
UniProt Q5JSP0, sequence (Q5JSP0 whole entry, looked up): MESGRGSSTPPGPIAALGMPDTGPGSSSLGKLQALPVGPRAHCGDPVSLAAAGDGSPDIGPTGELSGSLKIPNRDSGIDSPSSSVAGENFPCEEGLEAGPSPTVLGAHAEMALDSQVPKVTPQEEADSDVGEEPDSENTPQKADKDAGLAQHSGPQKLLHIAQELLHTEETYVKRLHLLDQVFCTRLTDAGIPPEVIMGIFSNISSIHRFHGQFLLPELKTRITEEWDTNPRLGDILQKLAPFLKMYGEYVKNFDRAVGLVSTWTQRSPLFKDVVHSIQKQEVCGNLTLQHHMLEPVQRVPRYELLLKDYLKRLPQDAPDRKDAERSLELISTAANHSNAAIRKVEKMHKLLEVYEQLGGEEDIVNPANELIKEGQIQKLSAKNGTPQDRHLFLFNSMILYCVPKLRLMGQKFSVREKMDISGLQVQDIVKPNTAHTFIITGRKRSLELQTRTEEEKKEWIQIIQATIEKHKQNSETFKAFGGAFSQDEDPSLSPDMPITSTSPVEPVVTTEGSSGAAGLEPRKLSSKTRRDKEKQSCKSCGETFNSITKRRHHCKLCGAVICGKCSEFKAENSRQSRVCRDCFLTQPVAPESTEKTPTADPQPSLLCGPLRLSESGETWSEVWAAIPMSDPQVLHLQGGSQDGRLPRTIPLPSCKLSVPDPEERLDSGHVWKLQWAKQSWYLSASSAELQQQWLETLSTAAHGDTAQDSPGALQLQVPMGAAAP
UniProt P42566, sequence (P42566 whole entry, looked up): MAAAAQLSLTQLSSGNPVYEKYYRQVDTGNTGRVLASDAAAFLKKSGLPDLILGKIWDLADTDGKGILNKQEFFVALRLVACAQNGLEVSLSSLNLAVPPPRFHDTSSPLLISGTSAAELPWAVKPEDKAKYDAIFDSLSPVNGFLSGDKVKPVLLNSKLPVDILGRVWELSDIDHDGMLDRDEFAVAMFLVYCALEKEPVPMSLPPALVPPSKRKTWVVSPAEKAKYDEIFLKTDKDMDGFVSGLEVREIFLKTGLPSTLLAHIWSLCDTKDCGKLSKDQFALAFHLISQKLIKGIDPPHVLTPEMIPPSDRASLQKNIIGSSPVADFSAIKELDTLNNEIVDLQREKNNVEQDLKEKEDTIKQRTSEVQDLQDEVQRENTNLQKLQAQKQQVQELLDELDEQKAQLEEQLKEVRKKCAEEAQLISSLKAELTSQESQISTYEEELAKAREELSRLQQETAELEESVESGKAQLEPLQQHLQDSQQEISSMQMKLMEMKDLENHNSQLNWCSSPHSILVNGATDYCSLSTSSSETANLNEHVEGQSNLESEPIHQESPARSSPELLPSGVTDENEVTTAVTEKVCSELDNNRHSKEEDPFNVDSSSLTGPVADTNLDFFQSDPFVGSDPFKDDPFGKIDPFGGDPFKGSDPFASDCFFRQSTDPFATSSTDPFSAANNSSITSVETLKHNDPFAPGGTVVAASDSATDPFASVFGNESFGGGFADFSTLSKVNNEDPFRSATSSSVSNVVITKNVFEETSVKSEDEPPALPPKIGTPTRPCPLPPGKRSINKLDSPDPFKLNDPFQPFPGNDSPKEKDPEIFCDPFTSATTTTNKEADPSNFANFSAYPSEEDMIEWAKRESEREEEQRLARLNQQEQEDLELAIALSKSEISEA
UniProt Q6P2E9, sequence (Q6P2E9 whole entry, looked up): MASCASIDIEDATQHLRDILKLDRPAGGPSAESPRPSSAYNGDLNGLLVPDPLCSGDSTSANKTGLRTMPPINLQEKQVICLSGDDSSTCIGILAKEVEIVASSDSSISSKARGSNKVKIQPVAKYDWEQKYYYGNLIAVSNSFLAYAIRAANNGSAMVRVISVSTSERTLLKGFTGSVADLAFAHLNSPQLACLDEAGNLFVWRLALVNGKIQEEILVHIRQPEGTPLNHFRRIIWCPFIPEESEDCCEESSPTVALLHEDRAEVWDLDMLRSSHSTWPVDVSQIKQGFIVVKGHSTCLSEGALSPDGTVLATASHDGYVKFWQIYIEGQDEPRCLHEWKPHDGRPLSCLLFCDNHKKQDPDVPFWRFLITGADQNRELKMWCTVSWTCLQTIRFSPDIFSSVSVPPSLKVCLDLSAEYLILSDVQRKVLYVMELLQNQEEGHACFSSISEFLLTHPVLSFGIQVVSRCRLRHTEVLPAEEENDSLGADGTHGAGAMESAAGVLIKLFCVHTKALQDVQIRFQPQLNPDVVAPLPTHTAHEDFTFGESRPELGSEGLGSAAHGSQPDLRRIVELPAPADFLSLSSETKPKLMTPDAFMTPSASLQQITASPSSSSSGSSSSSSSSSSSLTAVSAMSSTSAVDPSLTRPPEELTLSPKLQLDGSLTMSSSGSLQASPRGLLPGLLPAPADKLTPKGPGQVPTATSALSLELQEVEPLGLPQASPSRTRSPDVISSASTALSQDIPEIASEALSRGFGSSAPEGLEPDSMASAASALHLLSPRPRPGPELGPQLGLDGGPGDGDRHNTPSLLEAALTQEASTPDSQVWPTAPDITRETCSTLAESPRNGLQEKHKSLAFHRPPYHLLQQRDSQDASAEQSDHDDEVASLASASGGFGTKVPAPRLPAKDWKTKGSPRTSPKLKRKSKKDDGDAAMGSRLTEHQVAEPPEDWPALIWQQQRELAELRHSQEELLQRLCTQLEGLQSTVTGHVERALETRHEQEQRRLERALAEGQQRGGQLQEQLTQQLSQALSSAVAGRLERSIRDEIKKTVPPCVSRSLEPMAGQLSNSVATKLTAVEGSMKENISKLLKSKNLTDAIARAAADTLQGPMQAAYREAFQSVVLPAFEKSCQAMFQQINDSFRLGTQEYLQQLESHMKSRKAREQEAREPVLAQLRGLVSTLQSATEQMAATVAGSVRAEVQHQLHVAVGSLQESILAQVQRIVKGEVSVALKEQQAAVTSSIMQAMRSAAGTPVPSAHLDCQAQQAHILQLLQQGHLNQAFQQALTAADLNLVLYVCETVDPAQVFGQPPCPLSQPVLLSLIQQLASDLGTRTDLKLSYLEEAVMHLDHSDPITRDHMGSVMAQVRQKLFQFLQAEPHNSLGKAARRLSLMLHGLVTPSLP

Target	probe-labelled cysteine peptide fold change (10 µM)	probe-labelled cysteine peptide fold change (50 µM)
EML2_O95834_110_CLAIHPDMVTIATGQVAGTTK (UniProt O95834)	-0.0841	0.0588
EIF2S3_P41091_96+101_LDDPSCPRPECYR (UniProt P41091)	-0.389	-0.339
EPS15_P42566_782_IGTPTRPCPLPPGKR (UniProt P42566)	-0.367	-1.1
EXOSC2_Q13868_259_MMLYDTSILYCYEASLPHQIK (UniProt Q13868)	0.341	0.254
EXOSC10_Q01780_555_IAEELPKEPQGIIACCNPVPPLVR (UniProt Q01780)	-0.144	-1.17
DSCR3_O14972_219+221_VETCGCAEGYAR (UniProt O14972)	-0.345	-2.51
EIF2B1_Q14232_218_IGTNQMAVCAK (UniProt Q14232)	-0.148	-0.133
DYNC1I2_Q13409_331_TTPEYVFHCQSAVMSATFAK (UniProt Q13409)	0.091	0.418
FANCI_Q9NVI1_650_LEACILTQGDK (UniProt Q9NVI1)	-0.0611	-0.113
ELAVL1_Q15717_13_SNGYEDHMAEDCR (UniProt Q15717)	0.863	1.62
FBXO30_Q8TB52_90_VAEHLEMCPASVVCCTMEWNR (UniProt Q8TB52)	-0.103	-0.0583
EPRS_P07814_1076_KLGVENCYFPMFVSQSALEK (UniProt P07814)	0.288	0.373
EML4_Q9HC35_638_LVDEPGHCADFHPSGTVVAIGTHSGR (UniProt Q9HC35)	0.109	0.328
EEF1B2_P24534_191_LQIQCVVEDDK<|>EEF1D_P29692_247_LQIQCVVEDDK (UniProt P29692+P24534)	0.179	0.387
EXOSC6_Q5RKV6_117_RAPPGGCEERELALALQEALEPAVR (UniProt Q5RKV6)	-0.569	-1.04
DOCK10_Q96BY6_1310_TDNCEK (UniProt Q96BY6)	-0.105	-0.108
ERCC4_Q92889_803_ILWCPSPHATAELFEELK (UniProt Q92889)	-0.169	0.181
FAM208A_Q9UK61_149_ACLVHNELLEK (UniProt Q9UK61)	-0.2	-1.18

Target	probe-labelled cysteine peptide fold change (10 µM)	probe-labelled cysteine peptide fold change (50 µM)
EFNB1_P98172_89+101_LYLVRPEQAAACSTVLDPNVLVTCNRPEQEIR (UniProt P98172)	-0.388	-0.49
DUT_P33316-2_3_PCSEETPAISPSK (UniProt P33316)	-0.335	-0.042
FAM208A_Q9UK61_318_HVCPYAVVSFTYK (UniProt Q9UK61)	-0.201	-0.698
EXOSC10_Q01780_327_SFLGLTCLMQISTR (UniProt Q01780)	0.419	0.333
EIF2S1_P05198_98_VSPEEAIKCEDK (UniProt P05198)	-0.267	-1.12
ERMP1_Q7Z2K6_737_AHCEENAPLCGFPWYLPVHFLIR (UniProt Q7Z2K6)	-0.0124	0.222
EZH2_Q15910_260_ELTEQQLPGALPPECTPNIDGPNAK (UniProt Q15910)	-0.164	0.256
DYNC1H1_Q14204_1888_CYLTMTQALEAR (UniProt Q14204)	-0.0386	-0.161
DPH7_Q9BTV6_33_HLLACGTYQLR (UniProt Q9BTV6)	0.0319	0.078
EPRS_P07814_350_IDMSSNNGCMRDPTLYR (UniProt P07814)	-0.0274	-0.367
ERCC5_P28715_550_NETHAEVLEQQNELCPYESK (UniProt P28715)	-0.452	-0.364
EXOSC6_Q5RKV6_117_APPGGCEERELALALQEALEPAVR (UniProt Q5RKV6)	-0.5	-1.49
FAM76B_Q5HYJ3_73_PCQYCNIIAAFIGTK (UniProt Q5HYJ3)	-0.188	0.0361
DYNC1H1_Q14204_2712_IQFVGACNPPTDPGRKPLSHR (UniProt Q14204)	-0.0552	0.27
ENG_P17813_549_TGTLSCTVALRPK (UniProt P17813)	-0.142	-0.0378
EDC4_Q6P2E9_976_LCTQLEGLQSTVTGHVER (UniProt Q6P2E9)	-0.0211	0.299
FGD3_Q5JSP0_184_LHLLDQVFCTR (UniProt Q5JSP0)	0.0176	0.345
ELP4_Q96EB1_412_LGPGCGMMAGGK (UniProt Q96EB1)	-0.372	-1.07
